This is part of a sample that, as a whole, favours compounds with a hit. Of some 83,000 tested, about 20% had one in any assay.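 Method: cells in 96-well plates; compound added at one concentration; 48 h incubation; percent growth measured; values under 10 scored active.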 A number with no mark means an inactive call. Calls of active or inactive are those of the source.

Assay in all cases: NCI-60 one-dose screen, 48 h (100 = growth as untreated, 0 = no growth, -100 = all killed)
The test system of experiment [1] is NCI-H226 lung. Conditions: 10 µM.
The subject of experiment [2] is NCI-H322M lung. Conditions: 10 µM.
Experiment [3] relates to HOP-62 NSCLC. The settings on record: 10 µM.
Experiment [4] has as its system NCI-H460 lung. The settings on record: 10 µM.
Experiment [5] has as its system HOP-92 NSCLC. The settings on record: 10 µM.
The test system of experiment [6] is NCI-H522 lung. Conditions: 10 µM.
In experiment [7] the test system is A549/ATCC NSCLC. The settings on record: 10 µM.
Experiment [8] deals with COLO 205 colon. Conditions: 10 µM.
The test system of experiment [9] is SF-268 CNS. The settings on record: 10 µM.
Experiment [10] has as its system SF-295 CNS. Conditions: 10 µM.
Experiment [11] deals with SF-539 CNS. The settings on record: 10 µM.
The test system of experiment [12] is M14 melanoma. Conditions: 10 µM.
In experiment [13] the test system is HCT-15 colon. The settings on record: 10 µM.
In experiment [14] the test system is SNB-75 CNS. The settings on record: 10 µM.
For experiment [15], the system named is SNB-19 CNS. Conditions: 10 µM.
Experiment [16] deals with U251 CNS. The settings on record: 10 µM.
Experiment [17] has as its system PC-3 prostate. The settings on record: 10 µM.
Experiment [18] has as its system SK-MEL-5 melanoma. The settings on record: 10 µM.
In experiment [19] the test system is UACC-62 melanoma. Conditions: 10 µM.
The subject of experiment [20] is MDA-MB-468 breast. The settings on record: 10 µM unless noted.

As for `COC(=O)CNC(=O)COc1c(OC)c(OC)cc2oc(-c3cccc(C(=O)Nc4ccc(Cl)cc4)c3)cc(=O)c12`, the growth in [1] is -51.4% (active); in experiment [2], 76.6%; in [3] it was -34.4% (active); in experiment [4], 12.6%; in experiment [5], 39.1%; in [6], 64.9%. In addition, the growth was 75.4% in experiment [7]; 31% in experiment [8]; 21.9% in [9]; 21.4% in experiment [10]; 16% in experiment [11]; 7.29% (active) in experiment [12]. For the same compound, the growth in experiment [13] was 67.7%; in experiment [14] it was 85.1%; in [15] it was 25.9%; in experiment [16], 11.7%; in experiment [17], 34.7%; in experiment [18] it was 4.43% (active). For the same compound, the growth is 12.7% in experiment [19] and 94.6% in experiment [20].

Turning to `Cc1ccc(S(=O)(=O)N2CCN(S(=O)(=O)c3oc(-c4ccccc4)nc3C#N)CC2)cc1`, the growth is 69.2% in experiment [1]; 84.8% in experiment [2]; 100% in experiment [3]; 76.2% in experiment [4]; 93% in [5]; 64.1% in experiment [6]. The growth in experiment [7] is 74.7%; in experiment [8], 92.3%; in [9] it was 79.1%; in [10], 132%; in experiment [11], 101%; in experiment [12], 84.8%. Also, the growth was 82.5% in [13]; 92.6% in [14]; 78.6% in [15]; 84.4% in experiment [16]; 75% in [17]; 63.7% in experiment [18]. Besides, the growth in experiment [19] is 45.3%; in [20] it was 66.2%.

For the compound `CCOC(=O)c1ccc(NC(=O)CSC(CC(=O)c2sc(Nc3ccccn3)nc2C)c2ccccc2F)cc1` (stereo not given), the growth in experiment [1] is 4.65% (active); in [2], 17.5%; in [3], 3.54% (active); in experiment [4] it was -40.7% (active); in experiment [5], -14.5% (active); in experiment [6], -22.7% (active). Besides, the growth in [7] was 1.12% (active); in [8], -34.1% (active); in experiment [9] it was -0.243% (active); in experiment [10], 0.23% (active); in [11], -27.3% (active); in experiment [12], 0.872% (active). For the same compound, the growth in [13] is -42% (active); in [14], -3.07% (active); in experiment [15] it was 21.1%; in experiment [16], -70.4% (active); in experiment [17] it was 0.809% (active); in [18], 7.25% (active). The values for the growth in experiment [19] and in experiment [20] were 11.8% and 3.8% (active), respectively.

`COc1cc(C2CC(c3ccccc3)=Nc3c(N)nc(N)nc3N2)ccc1Oc1nc(NCCO)nc(N2CCOCC2)n1` (stereo not given): the growth in [1] is 92.5%; in experiment [2], 90.6%; in experiment [3] it was 106%; in [4], 110%; in [5], 86.3%; in experiment [6] it was 97.7%. Besides, the growth was 107% in experiment [7]; 112% in [8]; 88.8% in experiment [9]; 105% in [10]; 97.5% in experiment [11]; 104% in [12]. Also, the growth in experiment [13] was 99.4%; in [14] it was 84.3%; in experiment [15] it was 89.8%; in experiment [16], 98.1%; in experiment [17], 101%; in experiment [18] it was 98.7%. The results for the growth in [19] and in experiment [20] were 97.1% and 88%, respectively.

`CCOc1ccc(/C=N/NC(=O)Cn2nc(Cc3ccc(OC)cc3)c3onc(C)c3c2=O)cc1`: the growth in experiment [1] was 6.7% (active); in experiment [2] it was 62.1%; in [3] it was 7.48% (active); in [4], -7.59% (active); in [5] it was -25.7% (active); in experiment [6], 46.6%. The growth was 0.727% (active) in [7]; 50.4% in experiment [8]; 19% in experiment [9]; 20.4% in experiment [10]; -32.6% (active) in experiment [11]; 39% in experiment [12]. In addition, the growth in experiment [13] is 49.9%; in [14], -39.9% (active); in experiment [15] it was 29%; in experiment [16] it was 4.53% (active); in experiment [17] it was 18.3%; in experiment [18], 89.2%. In addition, the growth is 29.2% in [19] and 40.4% in [20].

With `COc1ccc(-n2c(SCC(=O)NNS(=O)(=O)c3ccccc3)nc3ccc(Cl)cc3c2=O)cc1`, the growth in experiment [1] is 91%; in experiment [2], 98.1%; in experiment [3], 96.6%; in experiment [4] it was 115%; in [5] it was 101%; in [6], 86.5%. Also, the growth in experiment [7] is 106%; in experiment [8] it was 120%; in [9], 102%; in experiment [10] it was 102%; in [11], 97.6%; in experiment [12], 104%. The growth in [13] is 92%; in experiment [14], 98.7%; in [15], 98.6%; in experiment [16], 101%; in [17] it was 88.4%; in experiment [18] it was 98.9%. Moreover, the growth was 77% in experiment [19] and 102% in [20].

As to `C#CCOc1cc(N(CC)CC)ccc1C(C(=O)NC(C)(C)C)N(C(=O)C1CCc2cc(F)ccc2O1)c1ccc(F)cc1F` (stereo not given), the growth in experiment [1] is 42.9%; in experiment [2], 81.6%; in [3], 51.6%; in experiment [4], 26.4%; in experiment [5], 30.5%; in [6], 30.7%. Further, the growth in experiment [7] was 37.5%; in experiment [8], 25.8%; in experiment [9] it was 50.6%; in [10], 33.2%; in experiment [11], 55.9%; in experiment [12], 43.3%. Moreover, the growth was 34.9% in experiment [13]; 64.4% in [14]; 39.8% in experiment [15]; 27.1% in experiment [16]; 15% in experiment [17]; 11.2% in [18]. For the same compound, the values for the growth in [19] and in experiment [20] were 29.1% and 20.9%, respectively.

For the origin of these results see PubChem BioAssay (NCI).
